The supplement of paper PMC11732987, “Enantioselective OTUD7B fragment discovery through chemoproteomics screening and high-throughput optimisation” (Communications Chemistry, 2025)

Tests used:
Assay in all cases: log2 ratio of Biotin-Ahx-Ub-VS probe labelling (fragment/DMSO); higher = less target engagement (more negative = stronger competition), active = hit call of the paper (q ≤ 0.05, log2 ratio ≤ -1)
Conditions in all cases: compound concentration: 200 uM; treatment time: 3 h
ALG13 = biological target: T1, ALG13 (UniProt Q9NP73)
T1 sequence (whole entry): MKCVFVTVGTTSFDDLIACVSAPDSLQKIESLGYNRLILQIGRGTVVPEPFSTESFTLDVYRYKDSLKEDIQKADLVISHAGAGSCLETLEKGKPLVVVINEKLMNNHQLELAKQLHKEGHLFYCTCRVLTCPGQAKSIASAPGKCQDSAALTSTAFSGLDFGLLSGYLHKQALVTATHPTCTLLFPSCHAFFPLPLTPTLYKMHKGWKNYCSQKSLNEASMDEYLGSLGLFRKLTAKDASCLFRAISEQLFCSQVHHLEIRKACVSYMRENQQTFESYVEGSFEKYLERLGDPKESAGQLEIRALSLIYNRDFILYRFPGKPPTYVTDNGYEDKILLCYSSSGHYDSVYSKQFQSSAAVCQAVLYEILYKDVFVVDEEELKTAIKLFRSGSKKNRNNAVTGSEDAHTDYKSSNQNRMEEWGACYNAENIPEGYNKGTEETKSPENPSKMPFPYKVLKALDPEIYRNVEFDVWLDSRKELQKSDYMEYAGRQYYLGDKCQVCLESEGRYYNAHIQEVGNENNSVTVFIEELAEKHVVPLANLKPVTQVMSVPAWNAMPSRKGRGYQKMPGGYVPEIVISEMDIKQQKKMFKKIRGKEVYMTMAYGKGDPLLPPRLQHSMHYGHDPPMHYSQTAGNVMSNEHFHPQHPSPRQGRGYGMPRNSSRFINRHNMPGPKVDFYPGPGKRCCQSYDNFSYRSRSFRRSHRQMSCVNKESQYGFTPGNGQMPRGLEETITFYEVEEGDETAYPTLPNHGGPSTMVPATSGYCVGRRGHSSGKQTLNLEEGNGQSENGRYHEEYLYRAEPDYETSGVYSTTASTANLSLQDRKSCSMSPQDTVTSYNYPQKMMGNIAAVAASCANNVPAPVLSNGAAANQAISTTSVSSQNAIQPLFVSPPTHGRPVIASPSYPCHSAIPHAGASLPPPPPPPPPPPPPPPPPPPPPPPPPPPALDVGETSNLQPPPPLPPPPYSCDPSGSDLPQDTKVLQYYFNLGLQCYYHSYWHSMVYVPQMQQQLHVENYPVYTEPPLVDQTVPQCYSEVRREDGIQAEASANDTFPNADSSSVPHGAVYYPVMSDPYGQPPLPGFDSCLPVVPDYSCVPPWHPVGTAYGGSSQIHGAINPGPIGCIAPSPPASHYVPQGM
How it was run: (§1)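 Fragment (200 µM) or vehicle was incubated for 3 h with triplicate HEK293T lysate samples of 495 µg, which were then treated with Biotin-Ahx-Ub-VS at 0.5 µM final for 1 h. Labelled DUBs were enriched on NeutrAvidin, digested with LysC and trypsin, and analysed by diaPASEF LC-MS/MS. Values are average log2 fragment/vehicle ratios from an unpaired t-test on global-median-normalised Spectronaut label-free quantities, using proteins with ≥2 unique peptides.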

ATXN3 = ATXN3 (UniProt P54252)
ATXN3, sequence (P54252 whole entry): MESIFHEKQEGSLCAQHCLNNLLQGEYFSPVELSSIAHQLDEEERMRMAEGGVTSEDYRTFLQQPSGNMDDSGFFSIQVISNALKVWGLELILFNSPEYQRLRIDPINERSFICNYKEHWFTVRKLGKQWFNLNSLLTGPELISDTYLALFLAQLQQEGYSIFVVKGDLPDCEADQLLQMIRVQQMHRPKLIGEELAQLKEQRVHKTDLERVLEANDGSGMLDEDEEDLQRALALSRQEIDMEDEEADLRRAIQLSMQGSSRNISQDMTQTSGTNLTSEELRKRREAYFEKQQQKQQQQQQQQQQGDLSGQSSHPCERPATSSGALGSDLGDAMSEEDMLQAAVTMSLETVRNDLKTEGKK
How it was run: as §1

BAP1 = biological target: T2, BAP1 (UniProt Q92560)
T2 sequence (whole entry): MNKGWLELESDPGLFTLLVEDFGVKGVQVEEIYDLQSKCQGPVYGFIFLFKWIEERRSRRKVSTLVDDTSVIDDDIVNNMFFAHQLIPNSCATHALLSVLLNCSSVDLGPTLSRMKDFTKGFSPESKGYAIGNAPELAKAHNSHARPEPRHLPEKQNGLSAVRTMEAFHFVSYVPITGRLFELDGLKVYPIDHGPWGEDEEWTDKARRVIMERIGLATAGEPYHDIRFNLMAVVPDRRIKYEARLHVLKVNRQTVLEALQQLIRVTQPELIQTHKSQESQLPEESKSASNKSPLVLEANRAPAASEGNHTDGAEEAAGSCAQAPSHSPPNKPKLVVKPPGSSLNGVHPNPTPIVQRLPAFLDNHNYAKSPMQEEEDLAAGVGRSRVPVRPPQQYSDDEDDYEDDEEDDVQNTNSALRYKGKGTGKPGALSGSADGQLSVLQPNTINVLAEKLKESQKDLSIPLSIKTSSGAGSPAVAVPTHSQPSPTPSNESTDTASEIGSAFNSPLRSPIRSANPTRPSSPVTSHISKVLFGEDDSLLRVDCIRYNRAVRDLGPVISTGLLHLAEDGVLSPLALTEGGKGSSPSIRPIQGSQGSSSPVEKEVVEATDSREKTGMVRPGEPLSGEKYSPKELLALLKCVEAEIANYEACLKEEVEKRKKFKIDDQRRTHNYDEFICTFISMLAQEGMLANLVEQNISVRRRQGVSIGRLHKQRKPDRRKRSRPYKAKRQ
How it was run: as §1

EIF3F = EIF3F (UniProt O00303)
EIF3F, sequence (O00303 whole entry): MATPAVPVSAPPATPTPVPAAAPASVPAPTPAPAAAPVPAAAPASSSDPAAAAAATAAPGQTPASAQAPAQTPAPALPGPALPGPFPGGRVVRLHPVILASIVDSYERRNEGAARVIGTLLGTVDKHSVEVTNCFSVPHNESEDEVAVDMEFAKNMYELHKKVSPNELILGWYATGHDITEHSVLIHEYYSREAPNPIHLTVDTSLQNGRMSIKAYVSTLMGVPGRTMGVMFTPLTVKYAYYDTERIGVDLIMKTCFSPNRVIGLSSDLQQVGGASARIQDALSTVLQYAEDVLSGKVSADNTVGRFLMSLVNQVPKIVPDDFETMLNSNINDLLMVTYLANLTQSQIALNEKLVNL
How it was run: as §1

EIF3H = EIF3H (UniProt O15372)
EIF3H, sequence (O15372 whole entry): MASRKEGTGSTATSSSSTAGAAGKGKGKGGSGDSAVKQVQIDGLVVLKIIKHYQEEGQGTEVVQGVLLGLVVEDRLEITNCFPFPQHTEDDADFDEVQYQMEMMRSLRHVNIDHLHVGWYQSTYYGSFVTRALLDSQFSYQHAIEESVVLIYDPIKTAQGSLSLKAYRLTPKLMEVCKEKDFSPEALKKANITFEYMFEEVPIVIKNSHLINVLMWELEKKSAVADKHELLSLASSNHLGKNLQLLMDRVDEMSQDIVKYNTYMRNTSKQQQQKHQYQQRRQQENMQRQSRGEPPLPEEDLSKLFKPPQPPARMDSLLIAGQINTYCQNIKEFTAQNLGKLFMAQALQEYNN
How it was run: as §1

FAM105A = biological target: T3, FAM105A (UniProt Q9NUU6)
T3 sequence (whole entry): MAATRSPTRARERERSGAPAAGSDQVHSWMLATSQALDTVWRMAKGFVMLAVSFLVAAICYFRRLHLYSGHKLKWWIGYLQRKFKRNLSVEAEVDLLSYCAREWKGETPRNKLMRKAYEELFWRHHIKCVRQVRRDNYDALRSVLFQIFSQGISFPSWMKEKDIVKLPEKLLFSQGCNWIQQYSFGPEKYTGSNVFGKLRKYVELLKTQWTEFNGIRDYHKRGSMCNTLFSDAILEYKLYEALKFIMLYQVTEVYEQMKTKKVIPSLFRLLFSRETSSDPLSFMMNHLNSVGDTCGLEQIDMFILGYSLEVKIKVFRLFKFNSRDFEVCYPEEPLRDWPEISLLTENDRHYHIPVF
How it was run: as §1

OTUB1 = OTUB1 (UniProt Q96FW1)
OTUB1, sequence (Q96FW1 whole entry): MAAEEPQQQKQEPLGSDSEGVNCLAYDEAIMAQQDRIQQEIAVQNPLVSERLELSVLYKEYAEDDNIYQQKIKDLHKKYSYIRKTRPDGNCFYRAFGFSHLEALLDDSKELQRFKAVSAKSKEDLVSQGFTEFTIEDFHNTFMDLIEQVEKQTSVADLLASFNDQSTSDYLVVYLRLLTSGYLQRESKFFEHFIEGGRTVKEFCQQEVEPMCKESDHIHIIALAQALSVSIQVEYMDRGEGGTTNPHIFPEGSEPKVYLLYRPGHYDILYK
How it was run: as §1

OTUD4 = biological target: T4, OTUD4 (UniProt Q01804)
T4 sequence (whole entry): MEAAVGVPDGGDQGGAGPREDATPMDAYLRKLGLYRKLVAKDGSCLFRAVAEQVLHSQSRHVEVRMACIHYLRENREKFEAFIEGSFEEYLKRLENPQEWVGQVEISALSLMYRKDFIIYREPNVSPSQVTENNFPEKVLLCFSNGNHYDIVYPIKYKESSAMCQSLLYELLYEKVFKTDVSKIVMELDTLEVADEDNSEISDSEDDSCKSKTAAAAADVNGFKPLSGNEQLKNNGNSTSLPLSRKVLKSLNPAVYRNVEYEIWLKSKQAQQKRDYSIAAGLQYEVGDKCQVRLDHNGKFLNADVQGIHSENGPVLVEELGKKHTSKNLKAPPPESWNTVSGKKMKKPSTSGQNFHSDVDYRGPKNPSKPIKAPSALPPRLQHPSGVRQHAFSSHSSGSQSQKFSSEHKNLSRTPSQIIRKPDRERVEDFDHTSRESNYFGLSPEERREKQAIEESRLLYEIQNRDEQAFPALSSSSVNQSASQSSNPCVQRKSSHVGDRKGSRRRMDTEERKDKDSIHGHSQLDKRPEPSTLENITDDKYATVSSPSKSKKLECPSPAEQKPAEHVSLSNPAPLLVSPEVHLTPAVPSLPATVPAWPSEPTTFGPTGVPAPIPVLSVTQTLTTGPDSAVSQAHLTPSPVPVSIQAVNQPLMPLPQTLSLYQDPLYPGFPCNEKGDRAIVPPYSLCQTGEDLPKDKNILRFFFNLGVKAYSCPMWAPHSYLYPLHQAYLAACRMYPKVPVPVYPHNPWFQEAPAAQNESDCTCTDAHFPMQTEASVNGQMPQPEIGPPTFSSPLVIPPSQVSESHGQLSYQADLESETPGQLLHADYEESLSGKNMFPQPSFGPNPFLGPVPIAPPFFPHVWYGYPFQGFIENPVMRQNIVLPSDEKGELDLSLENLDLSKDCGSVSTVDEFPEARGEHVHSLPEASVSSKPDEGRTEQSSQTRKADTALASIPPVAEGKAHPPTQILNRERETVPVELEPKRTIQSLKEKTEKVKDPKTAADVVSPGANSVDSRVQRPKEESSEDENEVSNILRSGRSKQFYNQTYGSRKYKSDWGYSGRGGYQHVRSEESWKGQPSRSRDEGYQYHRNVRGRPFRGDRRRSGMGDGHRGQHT
How it was run: as §1

OTUD5 = biological target: T5, OTUD5 (UniProt Q96G74)
T5 sequence (whole entry): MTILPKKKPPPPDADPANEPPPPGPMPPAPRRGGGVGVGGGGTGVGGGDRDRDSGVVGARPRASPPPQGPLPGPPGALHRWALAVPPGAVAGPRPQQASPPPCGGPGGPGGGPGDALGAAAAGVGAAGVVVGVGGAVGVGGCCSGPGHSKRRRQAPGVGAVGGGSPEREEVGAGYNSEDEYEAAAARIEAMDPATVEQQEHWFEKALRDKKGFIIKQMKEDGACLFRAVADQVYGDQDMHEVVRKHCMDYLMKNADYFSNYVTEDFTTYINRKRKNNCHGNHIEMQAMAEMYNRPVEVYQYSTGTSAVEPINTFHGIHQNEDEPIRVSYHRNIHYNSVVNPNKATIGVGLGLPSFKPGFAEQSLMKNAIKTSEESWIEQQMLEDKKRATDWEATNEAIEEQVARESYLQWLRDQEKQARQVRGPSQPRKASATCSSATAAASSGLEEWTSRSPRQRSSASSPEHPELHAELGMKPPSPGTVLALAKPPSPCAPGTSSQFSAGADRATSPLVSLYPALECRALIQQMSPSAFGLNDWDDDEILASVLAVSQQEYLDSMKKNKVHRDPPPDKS
How it was run: as §1

Measured: log2 ratio of Biotin-Ahx-Ub-VS probe labelling

Cl.O=C(CCl)N1CC(c2ccc(Br)cn2)C1
inactive: ALG13 0.23 | ATXN3 -0.38 | EIF3F -0.158 | EIF3H 0.134 | FAM105A 0.0979 | OTUB1 -0.157 | OTUD4 -0.553 | OTUD5 -0.45
active: BAP1 -1.49
